Data on eight molecules can be found in ChEMBL document CHEMBL3988442, “University of Dundee, Small-Polar-MMV Screening Library” (2021).

For some of these results: Entries with a potency or affinity are not part of this list.

What all share (design): scale not given: direction of the effect not stated beside the values
Experiment [1] concerns the target Protein translocase subunit SecA (Escherichia coli (strain K12)) (UniProt P10408). Kind of experiment: Assay to Identify E. coli SecA ATPase Inhibitors. As to conditions: 30 µM. It counts as functional.
The target of experiment [2] is T1, Ubiquitin-activating enzyme e1, putative (Leishmania donovani (strain BPK282A1)) (UniProt E9BSI1).
T1 sequence (whole entry): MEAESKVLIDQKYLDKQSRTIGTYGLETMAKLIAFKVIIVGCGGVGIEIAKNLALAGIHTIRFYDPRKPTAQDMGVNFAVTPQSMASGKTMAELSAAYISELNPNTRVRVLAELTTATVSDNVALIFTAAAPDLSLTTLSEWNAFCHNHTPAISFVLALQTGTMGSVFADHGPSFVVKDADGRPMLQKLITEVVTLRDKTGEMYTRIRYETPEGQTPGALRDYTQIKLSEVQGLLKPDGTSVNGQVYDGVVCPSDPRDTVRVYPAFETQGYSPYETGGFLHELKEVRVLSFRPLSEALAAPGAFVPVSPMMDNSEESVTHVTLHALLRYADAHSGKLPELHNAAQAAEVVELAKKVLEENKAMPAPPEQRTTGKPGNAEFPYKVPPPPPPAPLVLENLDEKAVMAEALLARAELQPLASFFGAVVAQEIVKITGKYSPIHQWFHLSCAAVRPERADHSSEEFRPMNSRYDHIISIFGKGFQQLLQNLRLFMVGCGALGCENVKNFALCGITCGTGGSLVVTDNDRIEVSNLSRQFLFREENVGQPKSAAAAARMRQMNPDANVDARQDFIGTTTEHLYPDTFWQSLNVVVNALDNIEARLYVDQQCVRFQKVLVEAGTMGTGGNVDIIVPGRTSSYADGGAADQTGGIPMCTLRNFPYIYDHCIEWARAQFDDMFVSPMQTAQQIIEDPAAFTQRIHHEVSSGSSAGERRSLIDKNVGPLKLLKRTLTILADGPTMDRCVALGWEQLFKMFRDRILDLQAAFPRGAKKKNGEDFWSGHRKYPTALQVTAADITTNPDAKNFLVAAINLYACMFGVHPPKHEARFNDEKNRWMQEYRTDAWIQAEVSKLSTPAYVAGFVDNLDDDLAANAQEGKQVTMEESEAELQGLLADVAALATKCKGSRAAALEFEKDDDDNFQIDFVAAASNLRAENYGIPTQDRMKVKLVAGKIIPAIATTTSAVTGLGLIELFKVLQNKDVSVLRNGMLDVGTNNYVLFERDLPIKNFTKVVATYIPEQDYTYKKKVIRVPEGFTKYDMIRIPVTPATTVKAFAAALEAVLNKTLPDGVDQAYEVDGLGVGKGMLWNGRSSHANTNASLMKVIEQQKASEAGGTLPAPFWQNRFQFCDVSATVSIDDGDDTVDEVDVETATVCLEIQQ
Nature of the experiment: Leishmania donovani Ubiquitin Activating Enzyme (LdE1). As to conditions: 30 µM. The class given is functional.

Experiment [3] concerns the target AMP-activated protein kinase, AMPK (Homo sapiens) (UniProt P54646+O43741+P54619+Q9UGJ0+Q9Y478+Q13131+Q9UGI9). Kind of experiment: AMP-dependent Kinase enzyme assay. An in vitro enzyme assay that detects ADP turnover that is directly proportional to AMPK activity. This uses naive AMPK that is activated during the assay with MK-8722. The class given is functional. The note with it: 30 µM.

Experiment [4] deals with Sialic acid-binding Ig-like lectin 9 (Homo sapiens) (UniProt Q9Y336). Kind of experiment: Hs-Siglec9 ALPHAscreen SOP 20170721. As to conditions: 10 µM. (In general: Alpha assays give light when donor and acceptor beads are brought close together.)
For the next experiment, the system named is Trypanosoma cruzi. Nature of the experiment: Trypanosoma cruzi phosphomannomutase and mannose-1-phosphate guanylyltransferase assay. It counts as functional. As to conditions: 10 µM.
The target in experiment [5] is T2, Arginase-2, mitochondrial (Homo sapiens) (UniProt P78540).
T2 sequence (whole entry): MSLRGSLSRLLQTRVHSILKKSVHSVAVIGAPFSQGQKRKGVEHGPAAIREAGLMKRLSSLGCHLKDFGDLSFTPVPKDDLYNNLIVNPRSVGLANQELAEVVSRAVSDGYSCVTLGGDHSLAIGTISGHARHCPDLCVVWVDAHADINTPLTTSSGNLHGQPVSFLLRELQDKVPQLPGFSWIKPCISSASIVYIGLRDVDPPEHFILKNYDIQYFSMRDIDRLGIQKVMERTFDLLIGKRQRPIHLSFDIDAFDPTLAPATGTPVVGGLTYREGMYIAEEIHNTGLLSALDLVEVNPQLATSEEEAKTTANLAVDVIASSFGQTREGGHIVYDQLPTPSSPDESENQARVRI
Nature of the experiment: in vitro enzyme assay to detect the production of urea directly proportional to the activity of Arginase II. Further: in the data most compounds retested in dose-response had high values. It counts as functional. The note with it: 33.3 µM.

For experiment [6], the target named is T3, Proteasome subunit beta (Trypanosoma cruzi) (UniProt O96673).
T3 sequence (whole entry): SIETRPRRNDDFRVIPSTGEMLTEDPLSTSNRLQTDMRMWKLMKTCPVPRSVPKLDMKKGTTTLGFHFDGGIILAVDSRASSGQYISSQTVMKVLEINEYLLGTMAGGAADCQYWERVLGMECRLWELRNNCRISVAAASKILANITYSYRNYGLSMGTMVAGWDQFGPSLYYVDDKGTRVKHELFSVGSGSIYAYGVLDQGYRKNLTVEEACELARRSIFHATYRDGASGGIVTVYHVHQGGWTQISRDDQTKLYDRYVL
Nature of the experiment: Trypanosoma cruzi proteasome chymotrypsin-like activity (TcProtChymo) assay. Further: in the data most compounds retested in dose-response had high values. It counts as functional. The note with it: 9.37 µM.

The species named for a further experiment is Homo sapiens. Kind of experiment: To identify inhibition of the IFN signalling (Jak-Stat) pathway via expression of an eGFP reporter gene under the control of an IFN-stimulated response element (ISRE) containing MxA promoter. The class given is functional. The note with it: 30 µM.
In experiment [7] the target is T4, Tyrosyl-tRNA synthetase, putative (Trypanosoma cruzi (strain CL Brener)) (UniProt Q4DSP6).
T4 sequence (whole entry): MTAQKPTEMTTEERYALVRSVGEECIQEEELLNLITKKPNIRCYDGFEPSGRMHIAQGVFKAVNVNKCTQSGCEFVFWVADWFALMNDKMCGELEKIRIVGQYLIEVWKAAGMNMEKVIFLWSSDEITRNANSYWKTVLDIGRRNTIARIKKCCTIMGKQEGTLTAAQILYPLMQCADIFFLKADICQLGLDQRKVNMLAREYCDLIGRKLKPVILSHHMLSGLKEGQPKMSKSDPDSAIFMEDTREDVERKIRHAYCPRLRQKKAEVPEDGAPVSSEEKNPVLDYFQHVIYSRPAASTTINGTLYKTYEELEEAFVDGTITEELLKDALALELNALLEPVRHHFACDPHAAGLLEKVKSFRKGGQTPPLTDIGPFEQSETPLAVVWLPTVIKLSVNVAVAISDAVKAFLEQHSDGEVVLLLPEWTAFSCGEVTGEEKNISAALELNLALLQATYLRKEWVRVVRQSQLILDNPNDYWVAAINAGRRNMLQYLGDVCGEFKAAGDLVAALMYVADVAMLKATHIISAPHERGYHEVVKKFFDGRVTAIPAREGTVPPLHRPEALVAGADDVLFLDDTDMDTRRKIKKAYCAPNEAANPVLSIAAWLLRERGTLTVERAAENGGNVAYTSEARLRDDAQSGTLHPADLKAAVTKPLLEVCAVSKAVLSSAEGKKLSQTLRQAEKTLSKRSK
Kind of experiment: Trypanosoma cruzi tyrosyl tRNA synthetase (TcYRS) _High Tyrosine SOP. Further: in the data most compounds retested in dose-response had high values. As to conditions: 30 µM. The class given is functional.

Experiment [8] concerns the target T4, Tyrosyl-tRNA synthetase, putative (Trypanosoma cruzi (strain CL Brener)). Kind of experiment: Trypanosoma cruzi tyrosyl tRNA synthetase (TcYRS) SOP. As to conditions: 30 µM. The class given is functional.
The target of experiment [9] is Chromo domain-containing protein 1 (Saccharomyces cerevisiae (strain ATCC 204508 / S288c) (Baker's yeast)) (UniProt P32657). Kind of experiment: ScCHD-1 Enzyme Inhibition Assay. Further: in the data most compounds retested in dose-response had high values. It counts as functional. The note with it: 30 µM.
Chromo domain-containing protein 1 (Saccharomyces cerevisiae (strain ATCC 204508 / S288c) (Baker's yeast)), sequence (P32657 whole entry, the tested form may be a part): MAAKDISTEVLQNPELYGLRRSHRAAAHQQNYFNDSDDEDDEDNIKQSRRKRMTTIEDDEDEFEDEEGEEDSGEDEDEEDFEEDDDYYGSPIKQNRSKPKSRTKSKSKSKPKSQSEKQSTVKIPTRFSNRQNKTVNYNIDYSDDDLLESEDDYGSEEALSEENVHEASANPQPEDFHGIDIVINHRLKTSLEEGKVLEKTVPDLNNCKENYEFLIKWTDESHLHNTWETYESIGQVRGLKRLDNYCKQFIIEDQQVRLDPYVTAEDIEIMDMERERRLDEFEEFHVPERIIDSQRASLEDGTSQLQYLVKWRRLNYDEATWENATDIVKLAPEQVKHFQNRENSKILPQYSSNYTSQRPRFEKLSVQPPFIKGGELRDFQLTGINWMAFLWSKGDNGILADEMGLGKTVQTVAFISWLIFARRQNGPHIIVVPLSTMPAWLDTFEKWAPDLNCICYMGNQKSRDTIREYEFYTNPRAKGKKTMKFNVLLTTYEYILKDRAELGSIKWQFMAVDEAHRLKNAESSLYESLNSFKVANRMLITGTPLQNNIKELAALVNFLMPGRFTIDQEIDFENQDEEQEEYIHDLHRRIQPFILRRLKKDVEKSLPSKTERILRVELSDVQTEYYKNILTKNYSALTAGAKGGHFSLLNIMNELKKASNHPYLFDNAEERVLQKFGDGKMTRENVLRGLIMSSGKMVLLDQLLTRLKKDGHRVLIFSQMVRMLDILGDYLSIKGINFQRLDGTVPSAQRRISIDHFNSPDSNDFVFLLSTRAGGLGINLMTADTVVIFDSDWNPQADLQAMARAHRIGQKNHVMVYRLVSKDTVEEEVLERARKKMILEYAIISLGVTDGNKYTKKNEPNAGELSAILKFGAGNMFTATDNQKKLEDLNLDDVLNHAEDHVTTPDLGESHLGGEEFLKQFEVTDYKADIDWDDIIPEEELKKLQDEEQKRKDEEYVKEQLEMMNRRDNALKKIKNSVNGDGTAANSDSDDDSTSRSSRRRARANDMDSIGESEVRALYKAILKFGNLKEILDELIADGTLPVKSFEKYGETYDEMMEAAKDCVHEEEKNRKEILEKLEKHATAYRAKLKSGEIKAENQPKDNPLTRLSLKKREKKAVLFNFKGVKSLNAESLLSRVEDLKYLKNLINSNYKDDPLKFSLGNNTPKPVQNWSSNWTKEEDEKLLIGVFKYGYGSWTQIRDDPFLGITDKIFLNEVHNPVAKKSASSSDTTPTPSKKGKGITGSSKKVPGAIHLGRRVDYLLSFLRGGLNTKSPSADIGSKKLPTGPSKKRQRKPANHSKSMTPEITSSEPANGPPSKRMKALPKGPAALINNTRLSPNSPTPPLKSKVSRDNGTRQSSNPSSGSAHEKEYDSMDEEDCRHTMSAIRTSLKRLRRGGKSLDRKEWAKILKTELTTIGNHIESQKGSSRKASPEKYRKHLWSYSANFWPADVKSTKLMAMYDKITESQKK

Sialic acid-binding Ig-like lectin 9 (Homo sapiens), sequence (Q9Y336 whole entry): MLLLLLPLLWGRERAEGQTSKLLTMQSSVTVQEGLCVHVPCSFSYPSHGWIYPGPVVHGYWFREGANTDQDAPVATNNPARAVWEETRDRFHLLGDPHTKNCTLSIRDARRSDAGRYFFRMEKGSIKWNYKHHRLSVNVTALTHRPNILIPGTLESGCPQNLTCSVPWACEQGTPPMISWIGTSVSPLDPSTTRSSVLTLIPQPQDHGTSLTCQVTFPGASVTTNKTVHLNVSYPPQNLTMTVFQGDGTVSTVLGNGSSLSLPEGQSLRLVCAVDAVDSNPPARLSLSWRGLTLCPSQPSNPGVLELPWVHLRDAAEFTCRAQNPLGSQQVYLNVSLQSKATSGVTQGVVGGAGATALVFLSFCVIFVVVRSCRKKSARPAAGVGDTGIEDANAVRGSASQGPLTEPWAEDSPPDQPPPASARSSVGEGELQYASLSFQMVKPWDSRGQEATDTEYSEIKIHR
Protein translocase subunit SecA (Escherichia coli (strain K12)), sequence (P10408 whole entry): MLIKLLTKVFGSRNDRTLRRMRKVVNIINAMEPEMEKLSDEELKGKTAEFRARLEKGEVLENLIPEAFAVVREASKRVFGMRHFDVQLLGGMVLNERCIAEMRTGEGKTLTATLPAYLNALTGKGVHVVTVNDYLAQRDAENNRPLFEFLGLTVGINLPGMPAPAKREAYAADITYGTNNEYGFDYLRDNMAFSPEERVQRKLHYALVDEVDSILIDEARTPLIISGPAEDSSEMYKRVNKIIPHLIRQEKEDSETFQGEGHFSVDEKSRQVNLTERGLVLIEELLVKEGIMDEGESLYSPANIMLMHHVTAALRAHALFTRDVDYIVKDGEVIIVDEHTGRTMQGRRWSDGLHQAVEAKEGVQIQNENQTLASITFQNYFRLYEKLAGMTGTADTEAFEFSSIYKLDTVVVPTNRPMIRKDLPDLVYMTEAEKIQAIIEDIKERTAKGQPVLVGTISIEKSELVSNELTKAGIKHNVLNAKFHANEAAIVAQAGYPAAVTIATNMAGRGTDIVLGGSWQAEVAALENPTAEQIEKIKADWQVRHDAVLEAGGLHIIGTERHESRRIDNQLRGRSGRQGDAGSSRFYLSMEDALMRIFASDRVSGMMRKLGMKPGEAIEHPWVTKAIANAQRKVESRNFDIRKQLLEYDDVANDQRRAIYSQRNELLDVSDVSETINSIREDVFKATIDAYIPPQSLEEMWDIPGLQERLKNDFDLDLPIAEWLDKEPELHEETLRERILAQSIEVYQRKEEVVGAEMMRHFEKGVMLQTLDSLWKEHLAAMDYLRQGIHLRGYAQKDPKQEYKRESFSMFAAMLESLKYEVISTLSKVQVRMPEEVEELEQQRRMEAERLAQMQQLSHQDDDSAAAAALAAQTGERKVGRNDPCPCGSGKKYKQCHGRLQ

On to `COc1ccccc1[C@@H]1CN(Cc2cc(C(C)(C)C)[nH]n2)C[C@H]1C(=O)O`, for which the Percent Effect in experiment [1] is -3.72%; in [2], 18.1%; in experiment [3], -4.78%; in [4], 2.73%; in the experiment on Trypanosoma cruzi, 4.18%; in experiment [5] it was 5.3%. Also, the Percent Effect in experiment [6] is 20.2%; in the experiment filed under Homo sapiens, 0.766%; in experiment [7] it was 5.26%; in [8], 10.3%; in experiment [9], -3.34%.
Take `CCCc1nc(N2Cc3cnn(Cc4ccc(F)cc4)c3C2)no1`: the Percent Effect in experiment [1] was -3.65%; in [2] it was 5.33%; in experiment [3], 7.03%; in experiment [4], 2.42%; with Trypanosoma cruzi, -2.04%; in [5], 2.6%. For the same molecule, the Percent Effect in experiment [6] was 14.1%; in the experiment listed under Homo sapiens, 19.7%; in experiment [7] it was 4.92%; in experiment [8], 11.1%; in experiment [9], -7.25%.
Consider `CC(=O)NCC(=O)N1CC[C@H](OCC2CC2)[C@@H]1Cc1cccnc1`, for which the Percent Effect in experiment [1] is -0.669%; in [2], 5.33%; in experiment [3] it was -3.45%; in [4] it was 5.96%; in the experiment with Trypanosoma cruzi, -2.51%; in experiment [5] it was -50%. In addition, the Percent Effect was 5.47% in [6]; 1.5% in the experiment listed under Homo sapiens; 1.04% in experiment [7]; -47.5% in experiment [8]; -0.336% in [9].
Regarding `COc1cccc(CNC(=O)C(c2cccc(F)c2)N2CCOCC2)c1` (stereo not drawn), the Percent Effect in experiment [1] was -6.42%; in experiment [2], 18.4%; in experiment [3] it was -1.09%; in [4] it was 6.14%; in the experiment with Trypanosoma cruzi it was 2.82%; in experiment [5], -5.92%. For the same molecule, the Percent Effect in experiment [6] is 4.12%; in the experiment listed under Homo sapiens, 5.78%; in [7], 6.38%; in experiment [8] it was 18.2%; in experiment [9], -11.1%.
With `COc1ccc(F)c(CN2CCC3(CCC(=O)N(CC(N)=O)C3)CC2)c1`, the Percent Effect in experiment [1] was -4.11%; in experiment [2] it was 5.33%; in experiment [3], -12.6%; in experiment [4], -1.01%; in the experiment with Trypanosoma cruzi, -3.02%; in [5], -3.12%. Also, the Percent Effect in experiment [6] is 12.4%; in the experiment listed under Homo sapiens it was 36.4%; in [7], 6.01%; in experiment [8], 8.64%; in experiment [9], -5.79%.
With `N#Cc1ccc(C(=O)NCCCNc2ccc(C(F)(F)F)cn2)cc1`, the Percent Effect in experiment [1] was -0.682%; in [2] it was 13.2%; in experiment [3], 3.77%; in experiment [4], -0.309%; in the experiment on Trypanosoma cruzi it was -7.52%; in [5], -0.766%. For the same molecule, the Percent Effect was 9.02% in experiment [6]; 35.5% in the experiment listed under Homo sapiens; 7.35% in experiment [7]; 17.1% in experiment [8]; -10.9% in experiment [9].
For the molecule `CN(Cc1cnn(C)c1)C(=O)NCc1csc(Br)c1`, the Percent Effect in [1] is -1.72%; in [2] it was 16.2%; in experiment [3], 10.9%; in [4], -2.71%; in the experiment with Trypanosoma cruzi it was -8.08%; in experiment [5], 2.77%. The Percent Effect is 14.7% in experiment [6]; 17.1% in the experiment listed under Homo sapiens; -3.96% in experiment [7]; -1.22% in experiment [8]; -6.6% in experiment [9].
With `CCOCCn1nc(C)cc1C(=O)N1CC[C@](C)(O)[C@H](C)C1`, the Percent Effect in experiment [1] is -5.83%; in experiment [2], 5.41%; in experiment [3] it was -0.231%; in experiment [4] it was 3.85%; in the experiment with Trypanosoma cruzi it was -4.25%; in [5], -1.91%. The Percent Effect was 6.03% in [6]; -3.48% in the experiment filed under Homo sapiens; 2.65% in experiment [7]; 9.76% in experiment [8]; -1.04% in [9].
